# Experimental data as given in ChEMBL document CHEMBL3988442, “University of Dundee, Small-Polar-MMV Screening Library” (2021).
# Among all 65,000 compounds or so, about 65 (0.1%) showed an effect of 50% or more. For the sample, strong results were picked, then their nearest neighbours and some compounds at random.
# Molecular target: Tryptophan--tRNA ligase (Mycobacterium tuberculosis (strain ATCC 25618 / H37Rv)) (UniProt P9WFT3)
# Assay: Biochemical assay for Mt-TrpRS
# Type: functional
# Parameters: scale not given: direction of the effect not stated beside the values
# Conditions: 10 µM
# Sequence of Tryptophan--tRNA ligase (Mycobacterium tuberculosis (strain ATCC 25618 / H37Rv)) (P9WFT3 whole entry): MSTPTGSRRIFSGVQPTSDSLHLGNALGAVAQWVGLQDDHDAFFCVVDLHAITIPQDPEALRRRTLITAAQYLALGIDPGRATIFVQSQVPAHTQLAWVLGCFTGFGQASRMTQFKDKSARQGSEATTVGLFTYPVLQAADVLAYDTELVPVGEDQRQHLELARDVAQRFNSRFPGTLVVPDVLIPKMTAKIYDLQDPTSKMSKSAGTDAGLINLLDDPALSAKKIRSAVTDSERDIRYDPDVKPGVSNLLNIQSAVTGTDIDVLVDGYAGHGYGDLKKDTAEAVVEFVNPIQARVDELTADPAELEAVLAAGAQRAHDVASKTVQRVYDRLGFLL
row,SMILES,Percent Effect
1,NC(=O)CN1CCC(c2noc3cc(F)ccc23)CC1,76.4%
2,Cc1ncsc1CN1C[C@@H]2COC[C@]2(C(=O)NCC2CC2)C1,0.881%
3,CC(C)(C)c1nc(CN2CCC(c3ccnn3CCO)CC2)no1,23.6%
4,O=C(c1ccnnc1)N1C[C@H](OCC2CCOCC2)[C@H]2OCCC[C@H]21,-0.419%
5,CS(=O)(=O)N[C@H]1CN(C(=O)c2cscn2)[C@@H]2CCCO[C@H]12,1.91%
6,c1ccc(Cn2cccn2)c(CNCC2CNc3ccnn3C2)c1 (configuration not stated),6.16%
7,O=C(COc1ccc(Cl)cc1)N1CCOCC1c1ncon1 (configuration not stated),3.96%
8,Cc1cc(NC(=O)CN2CCc3cncnc3C2)on1,2.85%
9,CN(CC(=O)Nc1cccnc1)C1CCCN(c2cccnn2)C1 (configuration not stated),57.9%
10,COc1ccc(CN2C[C@@H]3OCCN(CC4CCCO4)[C@@H]3C2)cc1 (some centres not stated),4.27%
11,CCN(c1ccc(C(=O)N2CCCC2c2cnn(C)c2)cn1)C(C)C (configuration not stated),64.8%
12,CC(=O)N1CCN(C(=O)c2cc(C(C)C)no2)[C@H]2CS(=O)(=O)C[C@H]21,-1.55%
13,CCCNCc1ccc(-c2ccnc3[nH]ccc23)cc1,-1.02%
14,Cc1cnn(CC2CCCN2Cc2nc(C)c3ccccc3n2)c1 (configuration not stated),0.13%
15,Cc1c[nH]c(CN2CC[C@@]3(O)CCN(C(=O)C4CCC4)C[C@H]3C2)n1,1.37%
16,CC(=O)N1CCC1c1nc(-c2ccc(C)s2)no1 (configuration not stated),13.1%
17,CCn1cc(S(=O)(=O)NC(CO)Cc2c[nH]c3ccccc23)cn1 (configuration not stated),-4.44%
18,COc1ccc(C[C@H]2CN(c3cc(OC)ncn3)CC[C@H]2OC)cc1,5.86%
19,C=C1C(C)(C)[C@H]2CC[C@]1(C(=O)N1CCC(n3cc(CCO)nn3)CC1)C2,1.01%

row,SMILES,Percent Effect
1,c1ccc(CCN2CCOC(CNc3cccnn3)C2)nc1 (configuration not stated),-2.61%
2,CN(Cc1ccco1)[C@@H]1CN(C(=O)c2ccnnc2)C[C@@H]2CCCO[C@@H]21,4.52%
3,CCn1cnnc1CNC(=O)NC(c1cccs1)C1CCCC1 (configuration not stated),55.9%
4,O=C(c1ccnnc1)N1C[C@@H]2C[C@@H](c3nc(C4CC4)cs3)O[C@@H]2C1,2.42%
5,CN(C)C(=O)CN1C[C@@H]2CC[C@H](C1)N(Cc1c(F)cccc1Cl)C2,2.26%
6,Cc1nc(CN(Cc2cccs2)C2CCS(=O)(=O)C2)oc1C (configuration not stated),1.07%
7,c1ccc(O[C@@H]2CC[C@H]3[C@H]2OCCN3Cc2ccsc2)nc1,8.46%
8,Cc1ncsc1C(=O)NC1CCN(CCCC#N)CC1,-4.15%
9,Cc1cc(C)n(CC2CCCN2C(=O)c2c(C)noc2C)n1 (configuration not stated),66.8%
10,Cn1cccc1CNC(=O)CCCc1nnc2ccccn12,224%
11,Cn1nc(C#N)c2c1CN(C(=O)c1ccco1)CCC2,50.1%
12,Cc1noc(CN(Cc2cccs2)C2CCS(=O)(=O)C2)n1 (configuration not stated),-5.5%
13,CS(=O)(=O)NC[C@]12COC[C@H]1CN(C(=O)c1ccccc1)C2,-5.18%
14,c1cnnc(NCC2CN(CCn3cccn3)CCO2)c1 (configuration not stated),-1.42%
15,Cc1nnc2n1CCN(CC(=O)N1CCc3ccccc3C1)C2,18.8%
16,CCCN(CC)c1ccc(C(=O)N2CCCC2c2cnn(C)c2)cn1 (configuration not stated),-3.89%
17,Cc1ncsc1C(=O)NC1CCN(CCC(N)=O)CC1,0.56%
18,COCCc1noc(CN(C)C2CCCN(c3ccc(C)nn3)C2)n1 (configuration not stated),0.711%
19,CN1C(=O)CC(C(=O)O)C12CCN(Cc1ccc(Cl)c(Cl)c1)CC2 (configuration not stated),-7.74%

row,SMILES,Percent Effect
1,CCC(O)CN1CCN(C(=O)c2cc3ccccc3n2CC)CC1 (configuration not stated),84.1%
2,CC(C(=O)NCc1ccc(N2CCCCCC2)nc1)S(C)(=O)=O (configuration not stated),-1.98%
3,Cn1cnnc1C1CCN(C(=O)c2cc3c(s2)CCCC3)CC1,83.8%
4,O=C([C@H]1CN(Cc2nccs2)C[C@H]2OCC[C@@H]12)N1CCCC1,4.93%
5,CCN1CCCN(c2ccc(-n3ccc(C)n3)nn2)CC1,1.17%
6,Fc1ccc(-c2nc(CN3CCCC3Cn3cncn3)co2)cc1 (configuration not stated),53.9%
7,CCc1noc(C)c1C(=O)N1CCCC1Cn1nc(C)cc1C (configuration not stated),1.85%
8,COc1cccc(S(=O)(=O)NC(=O)C2CC(c3ccccc3)=NO2)c1 (configuration not stated),0.405%
9,CCN1CCN(C(=O)c2cc(-c3ccc(C)o3)n[nH]2)[C@H]2CS(=O)(=O)C[C@H]21,2.31%
10,COCC(=O)NCc1ccc(-c2ncncc2C(=O)N(C)C)cc1,-3.46%
11,COc1c(CNC2CCCN(c3ncccn3)C2)c(C(C)C)nn1C (configuration not stated),67.7%
12,Cn1nc(C#N)c2c1CN(C(=O)c1ccnnc1)CCC2,4.65%
13,C=Cn1cc(CN2CCC(c3ncc(Cl)cc3S(C)(=O)=O)CC2)c(C)n1,-5.42%
14,Cc1ccc(O)c(CNc2cccc(OCCF)c2)n1,-4.08%
15,Fc1cnc(N2CC[C@@H]3O[C@H](COCc4ccccn4)CC[C@@H]32)nc1,-3.79%
16,CC(C)N1[C@H](CN2CCCC2)C[C@@H]2CN(C(=O)c3ccoc3)CC[C@@H]21,0.0969%
17,O=C(C1CC1)N1CC[C@H]2[C@@H]1CCC(=O)N2c1ccccc1,6.13%
18,O=C(NCC(F)(F)F)C(c1cccnc1)N1CCCC1 (configuration not stated),0.735%
19,CCN1C[C@@H]2[C@@H](OC)CCN(C(=O)c3cc(C)nn3CC)[C@@H]2C1,-1.95%
